Screening results as filed in PubChem.
RORgamma inh – inhibitors of mouse ROR gamma transcriptional activity. Drosophila S2 Gal4-RORgamma UAS-luciferase reporter, 20 h. P51450. hit rate 5.4% among 310,000. Potency, µM (titrated, usually from 53.6 µM), usual class: inhibitors; note: nearly all actives have a fitted effect of over 60% in size
Target sequence (P51450 whole entry, looked up, the tested form may be a part): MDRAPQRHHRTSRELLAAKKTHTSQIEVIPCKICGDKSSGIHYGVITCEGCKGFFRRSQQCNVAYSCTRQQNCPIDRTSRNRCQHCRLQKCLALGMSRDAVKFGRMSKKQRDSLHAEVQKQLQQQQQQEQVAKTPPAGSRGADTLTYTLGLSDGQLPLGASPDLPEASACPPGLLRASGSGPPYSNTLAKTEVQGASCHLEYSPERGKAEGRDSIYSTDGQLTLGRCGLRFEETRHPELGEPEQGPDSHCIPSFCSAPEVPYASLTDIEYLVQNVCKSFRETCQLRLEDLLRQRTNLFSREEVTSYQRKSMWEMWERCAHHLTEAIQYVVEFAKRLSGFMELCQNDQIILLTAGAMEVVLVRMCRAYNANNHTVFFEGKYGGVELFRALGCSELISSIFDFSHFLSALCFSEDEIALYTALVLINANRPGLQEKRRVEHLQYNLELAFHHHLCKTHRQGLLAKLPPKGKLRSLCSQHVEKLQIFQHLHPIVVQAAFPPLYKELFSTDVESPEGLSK
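Using a luciferase readout, inhibitors were identified by reduced reporter activity in Drosophila cells coexpressing a copper-inducible Gal4–ROR gamma fusion and UAS-driven Photinus luciferase, incubated 20 hr after 700 uM copper sulfate.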
BRCA1 expr act – activators of BRCA1 expression; MCF7-BRCA1-FFLuc reporter, luminescence, 48 h; response scale: scaled: vehicle 0%, 10 µM genistein 100%; Potency, µM (top dose mostly 46.1 µM), hits mostly activators; hit rate 1.1% among 380,000; AID 624202; note: nearly all actives have a fitted effect of over 80% in size
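Quantitative HTS in MCF7 cells stably reporting BRCA1 expression via firefly luciferase. Compound treatment lasts 48 h at 37 °C in phenol-red free MEM. Activation is expressed relative to genistein at 10 microM and DMSO.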
VP16 counter – counter-screen for ROR gamma inhibitors: Gal4-VP16 reporter; Drosophila S2 Gal4-VP16 UAS-luciferase, luminescence, 20 h; Potency, µM (titrated, usually from 53.6 µM), usual class: inhibitors; hit rate 3.5% among 310,000;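 note: Gal4-VP16 expression switched on by copper sulfate through the metallothionein promoter; nearly all actives have a fitted effect of over 50% in size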
Giardia killer – Giardia lamblia killing; AID 540267; hit rate 0.15% among 340,000; Giardia lamblia trophozoite viability; activity change, % at 7.66 µM, hits read low; in the data active = activity change below about -80%; inconclusive = between about -30% and that limit;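 note: parasites exposed to compound for two days anaerobically before the ATP read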
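Giardia lamblia trophozoites (100 cells/well) were incubated with compounds for 48 h at 37 deg C under anaerobic conditions. Viability was read as ATP content by one-step luminescence after 15-30 min at room temperature.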
p53 reactivator – mutant p53 re-activation in reporter cells. Potency, µM (series often up to 92.2 µM), hits mostly activators. H1299 p53-A138V BP100-luciferase reporter, luminescence, 24 h. AID 504706. hit rate 0.063% among 320,000; note: nearly all actives have a fitted effect of over 45% in size
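H1299 (p53-null), stable ts p53-A138V + BP100-Luc; 1000 cells/well, Opti-MEM/10% FBS; cpd 4 pt, 1:5; 24 h, 37 deg C, 5% CO2; detection reagent 10 min RT; luminescence.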
ELG1 DNA repair – blocks ELG1-dependent DNA repair in HEK293T cells; HEK293T ELG1-luciferase reporter, luminescence, 16 h; DNA damage induced by 5-fluorouridine; AID 504467; hit rate 2.3% among 330,000; Potency, µM (titrated, usually from 46.1 µM), actives largely listed as inhibitors; note: nearly all actives have a fitted effect of over 55% in size
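HEK293T cells expressing luciferase-tagged ELG1 (2,000/well) received 5-Fluorouridine plus compound or DMSO for 16 hr at 37 °C. Luciferase was read by ONE-Glo luminescence after 30 min at room temperature.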
Large screens that a line does not name were inactive. Compounds with a hit are over-represented: about 7.6% of the library has one in this group of screens. Unless noted, calls come from the whole dose curve; as a rule, active = well fitted curve in the direction sought with a large enough effect; inconclusive = small, poorly fitted or top-dose-only effect, or another doubt; inactive = no such curve, though single readings can be large; an effect the other way counts as inactive or inconclusive.

COc1cccc(Nc2ncc3nc(-c4ccccc4)c(=O)n(C)c3n2)c1	none (no result: BRCA1 expr act, Giardia killer, p53 reactivator, ELG1 DNA repair)
O=c1oc2ccccc2c(O)c1C=NCc1ccccn1	RORgamma inh 0.56µM, VP16 counter 1µM
CCOc1cc([N+](=O)[O-])cc2c1C(=O)Nc1ccccc1O2	ELG1 DNA repair 7.3µM
CCOCCOC(=O)C1=C(C)N(C)C(=O)NC1c1ccccc1Cl (configuration not stated)	none
Cc1ccccc1Cn1nc(C)c(NC(=O)c2cc(CC(C)C)on2)c1C	RORgamma inh inconclusive, VP16 counter inconclusive, ELG1 DNA repair 26µM
Cc1cccc[n+]1CC(=O)/C=C1\N(C)c2ccccc2C1(C)C	RORgamma inh inconclusive, VP16 counter 6.31µM
CCn1c(-c2csc3ccccc23)n[nH]c1=S	RORgamma inh 6.3µM, VP16 counter 6.3µM
Cc1ccc(NS(=O)(=O)c2ccc(-n3cccn3)cc2)cc1F	none
CSC1=NC(NCCCO)c2c(sc3c2CC(C)(C)OC3)N1 (configuration not stated)	ELG1 DNA repair 21µM
Cc1ccc(NC(=O)NCCN2CCN(C(=O)Nc3ccc(C)cc3)CC2)cc1	none
C(=C\c1nccc2c1[nH]c1ccccc12)/c1ccccc1	RORgamma inh 1.58µM, VP16 counter 3.98µM, Giardia killer inconclusive, ELG1 DNA repair inconclusive
Cc1cccc(C2c3[nH]c4ccccc4c3CCN2C(=O)CN2CCOC2=O)n1 (configuration not stated)	none
CN1CCN(c2ccc(NC(=O)N3CCc4ccccc43)cc2)CC1	RORgamma inh 10µM, VP16 counter 8.91µM, Giardia killer inconclusive, p53 reactivator inconclusive, ELG1 DNA repair inconclusive
O=C(Cc1ccc(Cl)cc1)NC(=S)Nc1ccccc1N1CCOCC1	RORgamma inh 5µM, VP16 counter 5µM, ELG1 DNA repair inconclusive
C=CCn1c(N)c(C(=O)OCCC)c2nc3ccccc3nc21	ELG1 DNA repair 16µM
CCOc1cccc(CNc2ccc(O)cc2)c1OCc1ccc(Cl)cc1	RORgamma inh inconclusive, VP16 counter inconclusive, ELG1 DNA repair inconclusive
Cc1ccc2nc(SC(C(=O)c3ccccc3)c3ccccc3)nc(C)c2c1 (configuration not stated)	RORgamma inh inconclusive, VP16 counter 16µM
CCOc1ccccc1N(CC(=O)NCC1CCCO1)C(=O)CCC(=O)Nc1ccccn1 (configuration not stated)	RORgamma inh 35.5µM
COc1ccc(-n2cc(-c3ccccc3)c3c(NN4CCOCC4)ncnc32)cc1	RORgamma inh 4.5µM, VP16 counter inconclusive, ELG1 DNA repair inconclusive
COc1ccc(C(=O)NC(=S)NNC(=O)c2ccc(C)cc2)cc1	none (no result: RORgamma inh, VP16 counter, p53 reactivator, ELG1 DNA repair)
Cc1cccc(C(C)(C)C)c1OCCOCCN1CCCC1	none
O=C(N/N=C/c1c(O)n(-c2ccc(Cl)cn2)c(=O)c2ccccc12)c1ccncc1	none
CCOc1ccc(C(=O)C2CCN(CC(=O)Nc3ccccc3N3CCOCC3)CC2)cc1	VP16 counter inconclusive, ELG1 DNA repair 20.6µM
Nn1c(COc2cccc(Br)c2)nnc1SCC(=O)N1CCc2ccccc2C1	none
Cc1cc(N2C(=O)C=CC2=O)c([N+](=O)[O-])cc1C	RORgamma inh 7.1µM, VP16 counter 4.5µM, Giardia killer inconclusive, ELG1 DNA repair inconclusive
O=C(N/N=C/c1ccc2cccnc2c1)c1ccco1	RORgamma inh inconclusive, BRCA1 expr act inconclusive, VP16 counter 11µM, ELG1 DNA repair inconclusive
COc1cc(/C=N/n2c(-c3ccccc3)n[nH]c2=S)cc(OC)c1OC	ELG1 DNA repair 4.1µM
CCc1ccc(C(=O)NC(=S)Nc2ccc3c(c2)OCCO3)cc1	RORgamma inh 7.08µM, BRCA1 expr act 6.31µM, VP16 counter 7.08µM, p53 reactivator inconclusive, ELG1 DNA repair inconclusive
Cc1nc2ccccc2c(=O)n1CCc1ccccc1	none
CC1C/C(=N/N=C2/NC(=O)CS2)CC(C)(C)C1 (configuration not stated)	RORgamma inh 2.2µM, VP16 counter 5µM
CCOC(=O)C1=C(CN2CCN(c3ccccc3OC)CC2)NC(=O)NC1c1ccccc1 (configuration not stated)	none (no result: RORgamma inh, VP16 counter, Giardia killer, p53 reactivator, ELG1 DNA repair)
CCC1CC(/C(C)=N/NC(N)=O)OC1=O (configuration not stated)	none
CN(Cc1ccon1)C(=O)CC1C(=O)NCCN1Cc1cccc(Oc2ccccc2)c1 (configuration not stated)	none
COc1ccc(S(=O)(=O)N2CCOC2CNC(=O)C(=O)NCCc2ccc(OC)c(OC)c2)cc1C (configuration not stated)	ELG1 DNA repair 15µM
CCOc1cc(N2CCOCC2)c(OCC)cc1NC(=O)c1cc(-c2ccco2)nc2ccccc12	VP16 counter inconclusive, ELG1 DNA repair 2.6µM
CC(=O)Nc1ccc(OCC(O)Cn2c(CO)nc3ccccc32)cc1 (configuration not stated)	none
COc1cc(O)c2c(c1)C(=O)c1cc(C)cc(O)c1C2=O	none (no result: BRCA1 expr act, Giardia killer, p53 reactivator, ELG1 DNA repair)
O=c1[nH]c2ccccc2nc1N1CCOCC1	none
CCN(Cc1nc2ccccc2c(=O)[nH]1)Cc1nc2ccsc2c(=O)[nH]1	RORgamma inh 0.45µM, VP16 counter 1µM, ELG1 DNA repair inconclusive
O=C(Nc1ccc(Cl)c(S(=O)(=O)N2CCOCC2)c1)c1cc(-c2ccccn2)nc2ccccc12	ELG1 DNA repair 18µM
Cc1nc2scc(C)n2c(=O)c1S(=O)(=O)N1CCN(c2ccccn2)CC1	ELG1 DNA repair inconclusive
Cc1ccc(C)c(N2CCN(CCCNC(=O)Cn3cc4c(n3)CCC(C)C4)CC2)c1 (configuration not stated)	none
Cc1ccc2c(Cl)cc(Cl)c(OCC(=O)NC(=O)NCc3ccco3)c2n1	RORgamma inh 10µM, ELG1 DNA repair inconclusive
CC1(C)N([O-])c2cc([N+](=O)[O-])ccc2[N+]1=O	RORgamma inh 20µM, VP16 counter inconclusive
Clc1ccccc1CSc1nnc([C@@H]2CCCN2)o1	none
CC(=O)Nc1ncc(Cc2cc(Cl)ccc2Cl)s1	RORgamma inh inconclusive
Cc1nn(-c2nc3ccccc3s2)c(N)c1-c1ccccc1	RORgamma inh inconclusive, BRCA1 expr act inconclusive, p53 reactivator 22.4µM, ELG1 DNA repair inconclusive
O=C(NNS(=O)(=O)c1ccccc1)c1csc(-c2cccnc2)n1	ELG1 DNA repair 11.6µM
O=C(c1ccccc1)c1ccccc1N1C(=O)C=CC1=O	RORgamma inh 5µM, VP16 counter 7.1µM, ELG1 DNA repair inconclusive
COc1cc(N(C)C)c(OC)cc1/C=C/c1ccnc2ccccc12	none (no result: RORgamma inh, VP16 counter, Giardia killer, p53 reactivator, ELG1 DNA repair)
Cc1ccc2cccc(NC(=O)COc3ccccc3Cl)c2n1	none (no result: RORgamma inh, VP16 counter, Giardia killer, p53 reactivator, ELG1 DNA repair)
COc1ccc(NC(=O)[C@@H](NC(=O)c2ccccc2)C(C)C)cc1S(=O)(=O)N1CCCCC1	none
